The source made the active and inactive calls.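 How the source made its calls: active means compounds killing one labelled cell type while sparing the other, by normalised counts and ratio limits, not self-fluorescent; inactive means the rest.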

The first test is described as follows: EMT-state selective cytotoxicity in co-culture – imaging, PC-3E GFP, TEM4-18 mCherry, primary screen (AID 1345086).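 Further: cells exposed to compound for 72 h before imaging.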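 On red/green cell ratio (normalised): normalised mesenchymal count divided by normalised epithelial count so high means epithelial killing.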 Particulars: PC-3E GFP / TEM4-18 mCherry co-culture, imaging cell counts; at 1 µM; actives lie on both sides; counts scaled to control wells, 1 = unselective.
Take `CN[C@@H]1[C@@H](O)C(OC2[C@@H](N)C[C@@H](N)[C@H](O[C@H]3O[C@H](C(C)O)[C@@H](O)[C@H](O)[C@H]3N)[C@H]2O)OC[C@]1(C)O` (some centres undefined): the red/green cell ratio (normalised) is 1.08 (inactive).

As to `O=C(O)CCCOc1ccc(Cl)cc1Cl`, the red/green cell ratio (normalised) is 0.77 (inactive).

For `CC[C@@H]1C(=O)OC[C@@H]1Cc1cncn1C`, the red/green cell ratio (normalised) is 1.18 (inactive).

As to `O=C(O)CCC1NCC2CC1CN1CCCCC21` (centres undefined), the red/green cell ratio (normalised) is 1.12 (inactive).

Turning to `C[C@H]1CCCC(=O)CCC/C=C/c2cc(O)cc(O)c2C(=O)O1`, the red/green cell ratio (normalised) is 1.02 (inactive).

The test is the same for the next values; noted with them: PC-3E GFP / TEM4-18 mCherry co-culture, imaging cell counts; measured here: epithelial PC-3E GFP cell survival; at 1 µM.
`CN[C@@H]1[C@@H](O)C(OC2[C@@H](N)C[C@@H](N)[C@H](O[C@H]3O[C@H](C(C)O)[C@@H](O)[C@H](O)[C@H]3N)[C@H]2O)OC[C@]1(C)O` (some centres undefined): the normalised cell number turned out to be 0.91.

`COc1cc(OC)c(OC)cc1C=O` came in with a normalised cell number of 1.13.

Molecule `[N-]=[N+]=CC(=O)OCC(N)C(=O)O` (centres undefined) gave a normalised cell number of 0.86.

For the molecule `C[C@H](N)[C@H](O)c1ccc(O)c(O)c1`, the normalised cell number came out at 1.01.

`S=C=NCc1ccccc1` displayed a normalised cell number of 1.15.

With `O=C(O)CCCOc1ccc(Cl)cc1Cl`, the normalised cell number came to 1.36.

Turning to `CC[N+]1(C)CCCC(OC(=O)C(O)(c2ccccc2)c2ccccc2)C1` (centres undefined), the normalised cell number was 1.12.

In turn, `CC1=NCCc2c1[nH]c1cc(O)ccc21` showed a normalised cell number of 1.01.

Molecule `C[C@@H](N)[C@@H](O)c1ccccc1` returned a normalised cell number of 1.13.

As for `COc1cc([C@@H]2c3cc4c(cc3[C@@H](O)C3COC(=O)C32)OCO4)cc(OC)c1O` (some centres undefined), the normalised cell number was determined as 0.29.

With `ClC1C(Cl)C(Cl)C(Cl)C(Cl)C1Cl` (centres undefined), the normalised cell number came out at 1.23.

In turn, `O=C(O)CC[N+](=O)[O-]` returned a normalised cell number of 0.86.

With `C=CCC1(C(C)CCC)C(=O)N=C(S)NC1=O` (centres undefined), the normalised cell number stood at 0.79.

`O=C1C=C2C=C[C@@H]3C[C@@]2(O1)[C@H]1CCCCN31` returned a normalised cell number of 1.21.
